Screening data: PubChem BioAssay, Broad Institute
An excerpt weighted towards active compounds, which were near 2.6% of everything screened.
Myc binder: binders of human c-Myc; calls only; small molecule microarray, His-c-Myc binding, anti-His fluorescence; AID 624141; 1.5% of 17,000 active;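 active means spot fluorescence over background with P-value below 7% in all four replicate spots, showing protein binding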
p53 PUMA act: mutant p53 pathway reactivation; SW480 PUMA-promoter luciferase; AID 624151; activation, % at 9.98 µM; 1.5% of 28,000 active; in the data active means activation above about 52%
p53 mut binder: binders of human mutant p53 | small molecule microarray binding, anti-GST fluorescence | calls only | 0.4% of 17,000 active;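 active means compounds whose four printed spots each glow above background more than chance allows, each with a p-value under 7%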
NFkB SMM: binds human NF-kappa-B p105 on microarray. Small molecule microarray, anti-His fluorescence binding. calls only. AID 624139. P19838. 1.3% of 17,000 active;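 active means spot fluorescence over background significantly raised, with a chance value under 7% in all four replicate spots of the compound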;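 further: probe protein is his-tagged human p50 processed subunit at 1 µg/ml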
Target sequence (P19838 1-433 limits assumed): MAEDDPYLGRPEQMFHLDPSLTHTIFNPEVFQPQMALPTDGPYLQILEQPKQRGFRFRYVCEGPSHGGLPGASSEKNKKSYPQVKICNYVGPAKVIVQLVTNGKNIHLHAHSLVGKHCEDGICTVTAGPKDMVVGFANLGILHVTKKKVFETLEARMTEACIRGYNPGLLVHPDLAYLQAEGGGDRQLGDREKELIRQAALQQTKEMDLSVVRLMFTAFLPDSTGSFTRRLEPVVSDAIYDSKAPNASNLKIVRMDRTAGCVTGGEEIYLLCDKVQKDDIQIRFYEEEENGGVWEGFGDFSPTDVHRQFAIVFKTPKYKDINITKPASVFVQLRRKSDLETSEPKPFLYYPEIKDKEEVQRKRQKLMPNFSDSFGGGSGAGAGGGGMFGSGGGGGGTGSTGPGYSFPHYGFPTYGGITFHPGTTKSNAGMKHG
STAT3 binder: binders of human STAT3; Small molecule microarray, His-STAT3 binding, anti-His fluorescence; calls only; 0.2% of 17,000 active; AID 624138;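 active means compounds whose four printed spots each show fluorescence over background unusually high for their array block, chance value under 7%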
A number is an active result; – = inactive; · = no result given; + = active, no number.

SMILES | Myc binder | p53 PUMA act | p53 mut binder | NFkB SMM | STAT3 binder
Cc1cc(=O)oc2cc(NC(=S)NCCCN3CCCC3=O)ccc12 | · | – | · | · | ·
C[C@@H]1CN([C@@H](C)CO)C(=O)c2cc(NC(=O)Nc3cccc4ccccc34)ccc2O[C@@H](C)CCCCO[C@@H]1CN(C)CC1CCCCC1 | + | · | – | + | –
CN1C(=O)N[C@@H]2c3ccccc3O[C@@]1(CO)[C@@H]2COC(=O)c1ccccc1 | – | · | – | – | –
Cc1ccc(NC(=O)COc2ccccc2Cl)c([N+](=O)[O-])c1 | · | 60 | · | · | ·
C[C@@H]1O[C@@H](O[C@H]2[C@H](O[C@H]3[C@H](O[C@H]4CC[C@@]5(C)C(CC[C@]6(C)C5CC=C5[C@@H]7CC(C)(C)C[C@@H](O)[C@]7(C)CC[C@]56C)[C@@]4(C)CO)O[C@H](C(=O)O)[C@@H](O)[C@@H]3O)OC[C@H](O)[C@@H]2O)[C@H](O)[C@H](O)[C@H]1O (stereo partly drawn) | + | – | + | – | –
CCCCNC(=O)C(OC(=O)c1ccccc1)c1ccco1 (stereo not drawn) | – | · | – | – | –
COc1ccc(NC(=O)COc2ccccc2[N+](=O)[O-])cc1Cl | · | 135 | · | · | ·
Cc1nnc(SCC(=O)c2ccc3c(c2)OCCO3)s1 | · | 89.1 | · | · | ·
CC(C)CC(NS(=O)(=O)c1cccc2nsnc12)C(=O)O (stereo not drawn) | + | – | – | + | –
CCOc1cc(C2c3c(oc4ccc(F)cc4c3=O)C(=O)N2CCc2ccc(OC)cc2)ccc1O (stereo not drawn) | · | – | · | · | ·
CCc1ccc2oc(-c3cccc(NC(=O)COc4ccccc4)c3)nc2c1 | · | 82 | · | · | ·
C[C@@H]1O[C@@H](O[C@H]2[C@H](O[C@H]3CC[C@@]4(C)C(CC[C@]5(C)C4CC=C4C6CC(C)(C)CC[C@]6(C(=O)O)CC[C@]45C)[C@]3(C)CO)OC[C@H](O)[C@@H]2O)[C@H](O)[C@H](O)[C@H]1O (stereo partly drawn) | – | – | – | + | –
C[C@@H]1O[C@@H](O[C@@H]2[C@@H](O)[C@H](O[C@@H]3[C@@H](O)[C@H](C)O[C@@H](O[C@H]4[C@H](O[C@H]5CC[C@@]6(C)C(CC[C@]7(C)C6CC=C6[C@@H]8CC(C)(C)CC[C@]8(C(=O)O)CC[C@]67C)[C@]5(C)CO)OC[C@H](O)[C@@H]4O)[C@@H]3O)O[C@H](CO)[C@H]2O[C@@H]2O[C@H](CO)[C@@H](O[C@@H]3OC[C@@H](O)[C@H](O)[C@H]3O)[C@H](O)[C@H]2O)[C@H](O)[C@H](O)[C@H]1O (stereo partly drawn) | – | – | – | + | –
O=C(NCCC(c1ccc(F)cc1)c1ccco1)c1cccs1 (stereo not drawn) | · | 50.4 | · | · | ·
O=c1c2ccccc2nc(-c2cccs2)n1NCc1ccccc1F | · | – | · | · | ·
COC(=O)COc1cccc(NC(=O)c2cccs2)c1 | · | – | · | · | ·
CCCN(C)C[C@@H]1OCCCC[C@@H](C)Oc2ccc(NC(=O)Nc3cccc4ccccc34)cc2C(=O)N([C@H](C)CO)C[C@@H]1C | + | · | – | + | –
Cc1ccc2nc(-c3ccc(NC(=O)COc4ccc([N+](=O)[O-])cc4)cc3)sc2c1 | – | 70.2 | – | – | –
FC(F)(F)Oc1ccc(Nc2n[nH]c(=S)s2)cc1 | · | 75 | · | · | ·
O=C(CSc1nc2ccccc2c(=O)n1Cc1ccco1)c1ccc(Br)cc1 | – | – | – | – | –
COc1cc(/C=C/c2ccc(OC)cc2OC)cc(OC)c1 | – | 121 | – | – | –
C[C@@H]1CCCCO[C@@H](CN(C)C(=O)Nc2ccccc2)[C@H](C)CN([C@H](C)CO)C(=O)c2cc(NC(=O)CCC(F)(F)F)ccc2O1 | – | – | – | – | –
CCCCCC[C@H](O)[C@@H]1C[C@@H](O)C2=C(O1)[C@@H](O)CCC2=O | – | – | – | – | –
CC(=O)c1c(O)cc(O[C@@H]2O[C@H](CO)[C@@H](O)[C@H](O)[C@H]2O)cc1O | – | – | – | – | –
C[C@@H]1CN([C@H](C)CO)C(=O)c2cc(C3=CCCC3)cnc2O[C@@H]1CN(C)C(=O)NC1CCCC1 | · | – | · | · | ·
SMILES | Myc binder | p53 PUMA act | p53 mut binder | NFkB SMM | STAT3 binder
Cc1noc(C)c1NC(=O)N(C)C[C@H]1Oc2c(NC(=O)Nc3ccc(C(F)(F)F)cc3)cccc2C(=O)N([C@@H](C)CO)C[C@H]1C | – | – | – | – | –
COc1ccccc1OCC(=O)Nc1ccc(C)cc1[N+](=O)[O-] | · | 119 | · | · | ·
Cc1nn(C(=O)Cn2cc([N+](=O)[O-])cn2)c(C)c1Br | + | – | – | – | –
COc1cc(NC(=O)COc2ccccc2[N+](=O)[O-])ccc1NC(=O)c1cccs1 | – | – | – | – | –
CCCN(CCC)CC1CCCCN1CCNC(=O)N1c2ccccc2C(=O)Nc2cccnc21 (stereo not drawn) | – | – | + | – | –
O=C(Cn1cc(CN2C(=O)COC[C@H]2c2ccccc2)nn1)Nc1nccs1 | – | · | + | – | –
CCCN(C)C[C@H]1OCCCC[C@@H](C)Oc2ccc(NS(=O)(=O)c3ccc(OC)cc3)cc2C(=O)N([C@@H](C)CO)C[C@H]1C | + | – | + | – | –
COc1cc2oc(-c3ccc(O)cc3)cc(=O)c2c(O)c1OC | – | – | – | – | –
O=C(CSc1nc2ccc(NC(=O)c3ccccc3F)cc2s1)c1cccc([N+](=O)[O-])c1 | – | 76 | – | – | –
Cc1ccc2nc(-c3ccc(NC(=O)C(C)Oc4ccc5c(C)cc(=O)oc5c4)cc3)sc2c1 (stereo not drawn) | · | 77.0 | · | · | ·
C[C@@H]1O[C@@H](O[C@H]2[C@H](O[C@H]3[C@H](O)[C@@H](C(=O)O)O[C@@H](O[C@H]4CC[C@@]5(C)C(CC[C@]6(C)C5CC[C@]57OC[C@@]8(CCC(C)(C)CC85)[C@H](O)C[C@]76C)C4(C)C)[C@@H]3O[C@@H]3O[C@H](CO)[C@@H](O[C@@H]4OC[C@@H](O)[C@H](O)[C@H]4O)[C@H](O)[C@H]3O)O[C@H](CO)[C@H](O)[C@@H]2O)[C@H](O)[C@H](O)[C@H]1O (stereo partly drawn) | + | – | – | + | –
Cc1nnc(SCC(=O)Nc2ccc(OC(F)(F)F)cc2)s1 | · | – | · | · | ·
CC(=O)OC1C(C)OC(OC2C(CO)OC(OC(=O)[C@]34CCC(C)(C)CC3C3=CCC5[C@@]6(C)CC[C@H](OC7OC(CO)C(OC8OC(CO)C(OC9OCC(O)C(O)C9O)C(O)C8O)C(O)C7O)[C@@](C)(CO)C6CC[C@@]5(C)[C@]3(C)CC4)C(OC3OC(C)C(O)C(O)C3O)C2O)C(O)C1O (stereo partly drawn) | + | – | – | + | –
Cc1ccccc1C(=O)Nc1ccc2nc(SCC(=O)Nc3ccccc3)sc2c1 | – | – | – | – | –
COc1ccc(-c2cc(=O)c3c(OC)c(OC)c(OC)c(OC)c3o2)cc1 | – | – | – | – | –
Cn1cnnc1SCC(=O)c1ccc2c(c1)OCCO2 | – | – | – | – | –
O=C(Cn1c(=O)oc2ccccc21)Nc1ccc(S(=O)(=O)N2CCOCC2)cc1 | · | – | · | · | ·
O=C(COc1ccccc1Cl)Nc1ccc2oc(-c3ccc(F)cc3Cl)nc2c1 | · | – | · | · | ·
O=C(CSc1ncnc2scc(-c3ccccc3)c12)c1ccccc1 | · | – | · | · | ·
Cc1ccccc1-c1nc2cc(NC(=O)COc3ccc(Br)cc3)ccc2o1 | · | 74 | · | · | ·
Cc1ccccc1N1CCN(S(=O)(=O)CC23CCC(C[C@@H]2NC(=O)[C@@H](N)CCS(C)(=O)=O)C3(C)C)CC1 (stereo partly drawn) | – | – | – | – | –
COc1ccc(-c2cc(=O)c3ccc(OC)cc3o2)cc1 | – | 66 | – | – | –
Cc1cc(=O)oc2cc(NC(=S)NCc3ccccn3)ccc12 | – | 81 | – | – | –
CCC(=O)Oc1c(S(=O)(=O)c2ccccc2)c(C)nn1C(C)(C)C | · | – | · | · | ·
C[C@@H]1CCCCO[C@H](CN(C)S(=O)(=O)c2cccs2)[C@H](C)CN([C@H](C)CO)C(=O)c2cc(NC(=O)Nc3ccccc3)ccc2O1 | – | · | – | – | –
SMILES | Myc binder | p53 PUMA act | p53 mut binder | NFkB SMM | STAT3 binder
CC(=O)c1ccc(NC(=O)CN(C)S(=O)(=O)c2ccc(Br)cc2)cc1 | · | – | · | · | ·
COc1ccc(NC(=O)Cn2cnc3sc4c(c3c2=O)CCC(C)C4)cc1 (stereo not drawn) | – | – | – | – | –
C[C@@H]1CN([C@@H](C)CO)C(=O)c2cc(NC(=O)CCC(F)(F)F)ccc2O[C@@H](C)CCCCO[C@H]1CN(C)C(=O)Nc1ccccc1 | – | – | – | – | –
CC(C)=CCN(C(=O)C#Cc1ccccc1)[C@H](CO)c1ccccc1 | – | · | – | + | –
N#Cc1cccc(NCCN2CCNC2=O)n1 | · | – | · | · | ·
CCc1ccc(C(Nc2cc(C)ccn2)c2ccc3cccnc3c2O)cc1 (stereo not drawn) | – | – | + | – | –
Cc1ccc(-c2cc(C(=O)NCc3cccnc3)no2)cc1 | · | 91.3 | · | · | ·
O=C(CSc1nc2ccc(NC(=O)c3ccccc3)cc2s1)Nc1cccc([N+](=O)[O-])c1 | · | 59 | · | · | ·
Cn1nnnc1SCC(=O)Nc1ccc(C(=O)O)cc1 | · | – | · | · | ·
Cc1cccc(OCC(=O)Nc2cccc(-c3nc4cc(C)ccc4o3)c2)c1 | · | 86 | · | · | ·
C[C@H]1CN([C@@H](C)CO)C(=O)c2cc(NC(=O)NC3CCCCC3)ccc2O[C@@H]1CN(C)C(=O)Nc1ccc(F)cc1 | – | – | – | – | –
CCCn1nnc(NC(=O)COc2ccccc2Cl)n1 | · | 64 | · | · | ·
C#CCN(CC=C(C)C)[C@H](CO)c1ccccc1 | – | · | – | – | –
CC1OC(OC2C(OC(=O)C34CCC(C)(C)CC3C3=CCC5C6(C)CCC(OC7OC(CO)C(OC8OC(C(=O)O)C(OC9OCC(O)C(O)C9O)C(O)C8O)C(O)C7O)C(C)(CO)C6CCC5(C)C3(C)CC4)OC(COC3OCC(O)C(O)C3O)C(O)C2O)C(O)C(O)C1O (stereo not drawn) | – | – | – | – | –
Cc1noc(C)c1NC(=O)N(C)C[C@@H]1Oc2ccc(NS(=O)(=O)c3cn(C)cn3)cc2C(=O)N([C@H](C)CO)C[C@H]1C | – | – | – | – | –
Cc1ccc(OCC(=O)Nc2cccc(-c3nc4ccccc4[nH]3)c2)cc1 | – | – | – | – | –
Cc1ccccc1C(=O)Nc1ccc2nc(SCC(=O)Nc3ccc([N+](=O)[O-])cc3)sc2c1 | · | – | · | · | ·
CCc1c(O)nc(SC(C)C(=O)Nc2ccc(Cl)cc2)[nH]c1=O (stereo not drawn) | · | – | · | · | ·
Cc1ccc(NC(=O)COc2ccc(Cl)cc2Cl)c([N+](=O)[O-])c1 | · | – | · | · | ·
CCCCn1c2ccccc2c2nnc(SCCN3CCOCC3)nc21 | – | – | + | – | –
CCOc1ccc(C)cc1S(=O)(=O)n1nnc2ccccc21 | + | – | – | + | –
